Read-out in assay [1]: TIMP metallopeptidase inhibitor 1 (TIMP1), TIMP1 (gene 7076)
The experiment in a line: BSK_hDFCGF_TIMP1: BioMAP Diversity Plus: hDFCGF Assay for TIMP metallopeptidase inhibitor 1 (TIMP1) Biomarker Activity (AID 2283062). To be noted: primary human foreskin fibroblasts; actives raise or lower the signal. The method in brief:
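Fibroblasts from human foreskin are treated with test chemical and harvested at 24 h. TIMP-1 is quantified by ELISA, and gain or loss of signal is scored against DMSO.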

Read-out in assay [2]: Matrix Metallopeptidase 1 (MMP1), MMP1 (gene 4312)
The experiment in a line: BSK_hDFCGF_MMP1: BioMAP Diversity Plus: hDFCGF Assay for Matrix Metallopeptidase 1 (MMP1) Biomarker Activity (AID 2283064). Particulars: primary human foreskin fibroblasts; actives raise or lower the signal. The method in brief: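 ELISA read-out of MMP1 from human foreskin fibroblasts (primary skin cells), 24 h post-dose. Gain or loss of signal was fitted bidirectionally versus DMSO negative control; cytotoxicity was checked by SRB in parallel cultures.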

Read-out in assay [3]: Vascular cell adhesion molecule 1 (VCAM1), VCAM1 (gene 7412)
Nature of the assay: BSK_hDFCGF_VCAM1: BioMAP Diversity Plus: hDFCGF Assay for Vascular cell adhesion molecule 1 (VCAM1) Biomarker Activity (AID 2283065). Particulars: primary human foreskin fibroblasts; actives raise or lower the signal. The procedure, abridged: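 Cells are dosed, cultured for 24 h, then VCAM-1 is quantified by ELISA; signal increases and decreases are both fitted relative to DMSO.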

Read-out in assay [4]: Plasminogen activator inhibitor-1 (PAI1), SERPINE1 (gene 5054)
The experiment in a line: BSK_hDFCGF_PAI1: BioMAP Diversity Plus: hDFCGF Assay for Plasminogen activator inhibitor-1 (PAI1) Biomarker Activity (AID 2283066). Particulars: primary human foreskin fibroblasts; actives raise or lower the signal. The procedure, abridged:
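ELISA readout of PAI-1 from primary human skin fibroblast cultures, 24 h after compound addition. Gain or loss of signal was fitted bidirectionally against DMSO baseline.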

Read-out in assay [5]: Intercellular Adhesion Molecule 1 (ICAM1), ICAM1 (gene 3383)
Nature of the assay: BSK_KF3CT_ICAM1: BioMAP Diversity Plus: KF3CT Assay for Intercellular Adhesion Molecule 1 (ICAM1) Biomarker Activity (AID 2283067). Particulars: primary human keratinocytes with fibroblasts; actives raise or lower the signal. The method in brief:
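Dose the keratinocyte/fibroblast co-culture, wait 24 h, measure ICAM-1 by ELISA, then fit increases or decreases against DMSO. Cytotoxicity is checked in parallel cultures by SRB total-protein staining.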

Read-out in assay [6]: Interferon-gamma inducible Protein 10 (IP10), CXCL10 (gene 3627)
The experiment in a line: BSK_KF3CT_IP10: BioMAP Diversity Plus: KF3CT Assay for Interferon-gamma inducible Protein 10 (IP10) Biomarker Activity (AID 2283068). Particulars: primary human keratinocytes with fibroblasts; actives raise or lower the signal. The procedure, abridged:
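Human keratinocyte plus foreskin fibroblast primary co-culture exposed to test chemical for 24 h; IP-10 measured by ELISA. Concentration-response fitted bidirectionally against DMSO control as baseline.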

Read-out in assay [7]: Interleukin-1 alpha (IL1a), IL1A (gene 3552)
Nature of the assay: BSK_KF3CT_IL1a: BioMAP Diversity Plus: KF3CT Assay for Interleukin-1 alpha (IL1a) Biomarker Activity (AID 2283070). To be noted: primary human keratinocytes with fibroblasts; actives raise or lower the signal. The procedure, abridged: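 Primary skin co-culture (keratinocytes, foreskin fibroblasts), 24 h exposure; ELISA for IL-1a; bidirectional curve fit vs DMSO.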

Read-out in assay [8]: TIMP metallopeptidase inhibitor 2 (TIMP2), TIMP2 (gene 7077)
The experiment in a line: BSK_KF3CT_TIMP2: BioMAP Diversity Plus: KF3CT Assay for TIMP metallopeptidase inhibitor 2 (TIMP2) Biomarker Activity (AID 2283071). Particulars: primary human keratinocytes with fibroblasts; actives raise or lower the signal. The procedure, abridged:
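ELISA readout of TIMP-2 in keratinocyte plus foreskin fibroblast co-cultures (human skin primary cells), 24 h post-dose. Gain or loss of signal fitted relative to DMSO.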

Read-out in assay [9]: Transforming growth factor beta 1 (TGFb1), TGFB1 (gene 7040)
Nature of the assay: BSK_KF3CT_TGFb1: BioMAP Diversity Plus: KF3CT Assay for Transforming growth factor beta 1 (TGFb1) Biomarker Activity (AID 2283072). To be noted: primary human keratinocytes with fibroblasts; actives raise or lower the signal. The procedure, abridged: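 Read-out: ELISA for TGF-b1 in keratinocyte/foreskin fibroblast human skin co-culture, 24 h after dosing; bidirectional curve fit vs DMSO baseline; gain or loss of signal scored.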

Read-out in assay [10]: C-C motif chemokine 2 (Homo sapiens) (UniProt P13500)
The experiment in a line: BSK_KF3CT_MCP1: BioMAP Diversity Plus: KF3CT Assay for Monocyte Chemoattractant Protein 1 (MCP1/CCL2) Biomarker Activity (AID 2283073). Particulars: primary human keratinocytes with fibroblasts; actives raise or lower the signal. The procedure, abridged: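 Keratinocytes and foreskin fibroblasts were co-cultured, dosed with chemical, and sampled 24 h later. MCP-1 was quantified by ELISA, and the endpoint was analyzed with bidirectional fitting using DMSO as negative control.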

Read-out in assay [11]: Matrix Metallopeptidase 9 (MMP9), MMP9 (gene 4318)
The experiment in a line: BSK_KF3CT_MMP9: BioMAP Diversity Plus: KF3CT Assay for Matrix Metallopeptidase 9 (MMP9) Biomarker Activity (AID 2283074). To be noted: primary human keratinocytes with fibroblasts; actives raise or lower the signal. The method in brief: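 ELISA read-out of MMP-9 at 24 h post-dosing in a co-culture of human skin keratinocytes and foreskin fibroblasts. Gain or loss of signal was fitted in both directions against DMSO.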

Read-out in assay [12]: urokinase plasminogen activator (uPA), PLAU (gene 5328)
Nature of the assay: BSK_KF3CT_uPA: BioMAP Diversity Plus: KF3CT Assay for urokinase plasminogen activator (uPA) Biomarker Activity (AID 2283075). To be noted: primary human keratinocytes with fibroblasts; actives raise or lower the signal. The procedure, abridged:
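Skin co-culture (keratinocytes + foreskin fibroblasts), human primary; 24 h post-dose; uPA by ELISA; gain/loss fit vs DMSO baseline.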

Read-out in assay [13]: E-selectin (Homo sapiens) (UniProt P16581)
The experiment in a line: BSK_LPS_Eselectin: BioMAP Diversity Plus: LPS Assay for Eselectin Biomarker Activity (AID 2283077). Particulars: primary human HUVEC with PBMC; actives raise or lower the signal. The method in brief: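 Signal of E-selectin, detected by ELISA, served as the endpoint; cells were umbilical vein endothelium with PBMC, read 24 h after treatment. DMSO defined baseline, and both increases and decreases were fitted.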

Read-out in assay [14]: Interleukin-8 (IL8), CXCL8 (gene 3576)
The experiment in a line: BSK_LPS_IL8: BioMAP Diversity Plus: LPS Assay for Interleukin-8 (IL8) Biomarker Activity (AID 2283078). Particulars: primary human HUVEC with PBMC; actives raise or lower the signal. The procedure, abridged: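 Endothelial cells and PBMC from human donors are co-cultured, treated with chemicals and LPS, then assayed for IL-8 by ELISA after 24 h. Parallel SRB staining (0.1% SRB after 10% TCA fixation, 560 nm) flags cytotoxicity.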

Assay [15] is described as follows: BSK_LPS_SRB: Viability Assessment in the BioMAP Diversity Plus: LPS Assay (AID 2283079).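 Also: total protein by sulforhodamine B absorbance as a cytotoxicity measure; measured one day after compound addition.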 To be noted: primary human HUVEC with PBMC. The method in brief:
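Overt cytotoxicity was gauged by sulforhodamine B total-protein staining in a primary human vascular endothelial and mononuclear cell co-culture 24 h post-dosing. Activity was fitted in both directions relative to DMSO.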

Read-out in assay [16]: Interleukin-1 alpha (IL1a), IL1A (gene 3552)
The experiment in a line: BSK_LPS_IL1a: BioMAP Diversity Plus: LPS Assay for Interleukin-1 alpha (IL1a) Biomarker Activity (AID 2283080). To be noted: primary human HUVEC with PBMC; actives raise or lower the signal. The procedure, abridged:
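Measured: IL-1 alpha via ELISA at 24 h in LPS-activated human umbilical vein endothelium–PBMC co-culture. Baseline: DMSO, bidirectional fitting.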

A short description of assay [17]: BSK_KF3CT_SRB: Viability Assessment in the BioMAP Diversity Plus: KF3CT Assay (AID 2283069). To be noted: primary human keratinocytes with fibroblasts. The procedure, abridged: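 SRB read-out at 560 nm (0.1% stain, TCA-fixed cells) gauges overt cytotoxicity in a human skin keratinocyte–fibroblast co-culture 24 h post-dosing. Signal change was fitted bidirectionally relative to DMSO control.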

Read-out in assay [18]: Monocyte Chemoattractant Protein-1 (MCP1), CCL2 (gene 6347)
Nature of the assay: BSK_LPS_MCP1: BioMAP Diversity Plus: LPS Assay for Monocyte Chemoattractant Protein-1 (MCP1) Biomarker Activity (AID 2283081). Particulars: primary human HUVEC with PBMC; actives raise or lower the signal. The method in brief:
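LPS-stimulated HUVEC/PBMC co-culture; chemical, 24 h; MCP-1 by ELISA; bidirectional fit vs DMSO; cytotoxicity via SRB (0.1% stain, 10% TCA fix, 560 nm) in parallel wells.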

Read-out in assay [19]: CD40, CD40 (gene 958)
The experiment in a line: BSK_LPS_CD40: BioMAP Diversity Plus: LPS Assay for CD40 Biomarker Activity (AID 2283076). Particulars: primary human HUVEC with PBMC; actives raise or lower the signal. The method in brief: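 CD40 signal, measured by ELISA, is fitted in both directions relative to DMSO vehicle. The system is an LPS-driven human vascular primary co-culture of endothelial cells and PBMC, sampled 24 h after compound addition.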

Activity calls are given as the source filed them. The calls were made as follows: active = hit-call score of the fitted dose curve at least 0.9, where 1 is the maximum; inactive = score below 0.9.

E-selectin (Homo sapiens), sequence (P16581 whole entry, looked up): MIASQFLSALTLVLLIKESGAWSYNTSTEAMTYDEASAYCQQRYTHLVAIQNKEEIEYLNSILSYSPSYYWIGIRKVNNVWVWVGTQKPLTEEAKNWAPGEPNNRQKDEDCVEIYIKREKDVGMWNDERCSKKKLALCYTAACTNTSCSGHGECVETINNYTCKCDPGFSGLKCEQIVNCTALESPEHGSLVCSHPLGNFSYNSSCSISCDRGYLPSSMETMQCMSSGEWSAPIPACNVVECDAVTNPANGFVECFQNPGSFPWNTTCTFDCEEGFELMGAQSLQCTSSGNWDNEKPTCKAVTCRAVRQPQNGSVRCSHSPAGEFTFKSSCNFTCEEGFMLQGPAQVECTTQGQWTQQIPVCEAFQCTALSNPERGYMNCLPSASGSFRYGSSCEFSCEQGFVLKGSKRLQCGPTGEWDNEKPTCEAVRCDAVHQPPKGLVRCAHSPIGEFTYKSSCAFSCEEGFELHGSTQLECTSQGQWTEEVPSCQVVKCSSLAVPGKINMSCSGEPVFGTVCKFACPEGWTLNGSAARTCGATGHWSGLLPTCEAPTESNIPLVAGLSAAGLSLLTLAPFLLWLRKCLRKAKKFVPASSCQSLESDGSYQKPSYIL

On to `CN(C)c1nc(=O)n(C2CCCCC2)c(=O)n1C`, for which the result in [1], in [2], in assay [3], in assay [4], in assay [5] and in assay [6] was inactive. The result in assay [7], in assay [8], in [9], in assay [10], in [11] and in assay [12] was inactive. The result in assay [13], in assay [14], in assay [15] and in [16] was inactive.

For the molecule `CCOP(=S)(OCC)SCSC(C)(C)C`, the outcome in [1], in [2], in assay [3], in assay [4], in assay [5] and in [6] was inactive. Moreover, the result in [17], in assay [7], in assay [8], in [9], in [10] and in [11] was inactive. For the same molecule, the outcome in [12], in [13], in assay [14], in assay [15], in assay [16] and in [18] was inactive.

Turning to `COS(=O)(=O)OC`, the outcome in assay [1], in assay [2], in assay [3], in assay [4], in assay [5] and in [6] was inactive. The result in assay [7], in assay [8], in [9], in assay [10], in [11] and in [12] was inactive. Moreover, the result in [19], in [13], in assay [14], in assay [15], in assay [16] and in [18] was inactive.

Broadly, the AC50 is the concentration at which the activity in the assay is half-maximal. Consider `ClC1=C(Cl)[C@]2(Cl)[C@@H]3[C@@H](Cl)[C@H]4O[C@H]4[C@@H]3C1(Cl)C2(Cl)Cl`, for which the result in assay [1], in assay [2], in [3], in [4], in assay [5] and in assay [6] was inactive. Moreover, the result in [7], in [8], in [9], in assay [10], in assay [11] and in assay [12] was inactive. Also, the outcome in [13], in assay [14] and in [16] was inactive. In addition, the concentration at half-maximal activity (AC50) in assay [15] was 6.81 µM (active).

(Values after PubChem BioAssay (EPA / NIEHS).)
